Rows were chosen to be rich in hits. Some 3.4% of all compounds tested hit in one or more screens of this group.
HIF-2a inh = HIF-2a inhibition; 360,000 compounds, 0.72% hits; 786-0 RCC cells HIF-2a reporter, luciferase luminescence, overnight; inhibition, % at 18.8 µM;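 active = inhibition of the luminescence signal of 40% or more relative to plate controls, in a single-dose primary screen at 18.75 µM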
TWEAK Fn14 block = blocks TWEAK-Fn14 interaction in a reporter cell assay. TWEAK-stimulated Fn14 reporter cells, luciferase luminescence, 8 h. inhibition, % at 10 µM. 360,000 compounds, 2% hits; in the data active = inhibition above about 50%
TROY NFkB inh = blocks TROY-dependent signaling in reporter cells; Q293 LMP1-TROYcd NF-kB luciferase reporter, 4 h; 360,000 compounds, 0.98% hits; inhibition, % at 10 µM;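 active = compounds whose plate-normalised and pattern-corrected inhibition of the luciferase reporter signal at the single screening dose is 50% or more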
Shn3 inh set2 = reduces Shn3 3'UTR luciferase signal in osteoblasts | 360,000 compounds, 0.52% hits | inhibition, % at 12.5 µM | AID 588674 | Clone20 osteoblast Shn3 3'UTR firefly luciferase, 24 h;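 active = mean inhibition of at least 75% with every replicate also reaching 75%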
LMP1 NFkB inh = inhibitors of Epstein-Barr LMP1-induced NF-kappaB reporter | LMP1-induced NF-kappaB luciferase reporter cells, luminescence | inhibition, % at 12.5 µM | 350,000 compounds, 0.69% hits; in the data active = inhibition above about 41%
MITF TRPM1 inh = inhibitors of MITF-driven TRPM1 promoter in melanoma cells; SK-MEL-5 TRPM1 promoter luciferase, 24 h; inhibition, % at 12.5 µM; 330,000 compounds, 0.83% hits; AID 488899;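 active = mean inhibition across replicates of 60% or more, whatever share of single replicates reaches that level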
Large screens that a line does not name were inactive; ! = not confirmed by another sample.

CCc1ccc(/C=C2\SC(=S)N(CCCC(=O)N3CCN(C)CC3)C2=O)cc1	none (no result: MITF TRPM1 inh)
OCCN(CCO)c1cc2c3ccccc3ccc2c2ccccc12	TWEAK Fn14 block 99.2, TROY NFkB inh 51.5
COc1cccc2cc(C(=O)NCc3ccco3)c(=Nc3ccc(C(=O)O)cc3)oc12	TWEAK Fn14 block 70.7
Nc1nc(N)nc(-c2cc(C(F)(F)F)ccc2Cl)n1	none
Cc1cc(NC(=O)CCN2C(=O)c3ccccc3C2=O)no1	none
CN1CCN(CCCNC(=O)c2ccc3c(c2)N(Cc2ccc(F)cc2)CCS3)CC1	LMP1 NFkB inh 67.4
Cc1ccc2nc(-c3ccc(NC(=O)CSc4nccc(=O)[nH]4)cc3)sc2c1	TROY NFkB inh 50.6
Cc1cc2nc(-c3ccc(SCc4ccc(C#N)cc4)nc3)[nH]c2cc1C	TWEAK Fn14 block 58
CC(=O)C1CCC2C3CCC4=CC(=O)CCC4(C)C3C(O)CC12C (stereo unspecified)	none (no result: LMP1 NFkB inh, MITF TRPM1 inh)
CCNC1=C(Cl)C(=O)c2ccccc2C1=O	HIF-2a inh 67, MITF TRPM1 inh 74
Cc1cc(C(=O)COC(=O)C2CCN(C(=O)c3ccc(Cl)cc3)CC2)c(C)n1CC1CCCO1 (stereo unspecified)	TWEAK Fn14 block 67.9
Cc1ccc(/C=C/c2nc3ccccc3s2)s1	TWEAK Fn14 block 86, TROY NFkB inh 76, LMP1 NFkB inh 43
Cc1ccc2nc(-c3ccc(-c4ccccn4)s3)cn2c1	none
Cc1ccc(-c2csc(NC(=O)c3ccc(-c4ccccc4)cc3)n2)o1	TWEAK Fn14 block 67.5
Cc1ccc(/C=N/NC(=O)c2cc(-c3ccccc3)nc3ccccc23)o1	LMP1 NFkB inh 54
N#CCCN(Cc1ccccc1)C(=O)CCC(=O)c1ccc(F)cc1	none (no result: MITF TRPM1 inh)
CCCC(=O)NC(c1ccc(OC)c(OC)c1)c1cc(Cl)c2cccnc2c1O (stereo unspecified)	Shn3 inh set2 87.8, MITF TRPM1 inh inconclusive
COc1ccc(Cn2c(=O)[nH]c3cc(C(=O)N4CCN(c5ccccc5OC)CC4)ccc3c2=O)cc1	TWEAK Fn14 block 53
O=C(NCc1ccco1)c1cccc(-c2cncc3nccn23)c1	none (no result: LMP1 NFkB inh, MITF TRPM1 inh)
Cc1cc(C(=O)N/N=C/c2ccc([N+](=O)[O-])s2)n[nH]1	MITF TRPM1 inh 69.8 (no result: Shn3 inh set2)
COc1ccc(NC(=O)C2CCN(S(=O)(=O)c3c(C)nn(C)c3C)CC2)cc1	none
O=C(Nc1nc(-c2ccc(S(=O)(=O)N3CCCCCC3)cc2)cs1)c1ccccc1	TWEAK Fn14 block 69.7
Cn1c2ccccc2c(=O)c2ccc(C#CC3(N)CCCCC3)cc21	TROY NFkB inh 62.3
Cc1c(CCO)c(=O)n2c([nH]c3ccccc32)c1C#N	none
O=C(CN(c1cccc(Br)c1)S(=O)(=O)c1ccccc1)N/N=C/c1cc([N+](=O)[O-])ccc1O	TROY NFkB inh 52.1
O=C1c2cc(Cl)ccc2-c2c(O)cc(Cl)cc21	TWEAK Fn14 block 54
O=C(CSc1ncnc2scc(-c3ccccc3)c12)Nc1ccc(C(=O)O)cc1	none
CCN(C(=O)CCS(=O)(=O)c1cc2c(cc1Cl)NC(=O)CO2)c1ccccc1	none
O=C1/C(=C/c2ccc([N+](=O)[O-])cc2)C=C(c2ccccc2)N1c1ccc(O)cc1	MITF TRPM1 inh 68
CN(C)CCCNC(=O)c1cc(C(=O)c2ccc(F)cc2)c[nH]1	none
O=S(=O)(c1ccccc1)N(CC(F)(F)F)c1ccc(C(O)(C(F)(F)F)C(F)(F)F)cc1	none (no result: LMP1 NFkB inh, MITF TRPM1 inh)
O=C(c1[nH]ncc1-c1cccc(Br)c1)C1CO1 (stereo unspecified)	TWEAK Fn14 block 54
COC(=O)C(=O)C1CCc2c(Cl)cc(OC)c(OC)c2C1=O (stereo unspecified)	LMP1 NFkB inh 87
O=C1C=CC(=O)N1c1ccc(OC(F)F)cc1	HIF-2a inh 50, Shn3 inh set2 91
O=C1c2ccccc2C(=O)N1CCCc1cn(C[C@H]2CC[C@H](Cn3cc(CCCN4C(=O)c5ccccc5C4=O)nn3)O2)nn1	none
COc1ccc(-c2nc3c(C(=O)NCCN(C)C)cccc3c3ccccc23)cc1	none
Clc1ccc(-c2nc3ccccc3[nH]2)cn1	none (no result: Shn3 inh set2)
C/C(=N\NC(=O)C12CCC(C)(C(=O)O1)C2(C)C)c1ccccc1O (stereo unspecified)	none
COc1ccccc1-n1c(-c2ccccc2)c[n+]2c1CCc1ccccc1-2	Shn3 inh set2 90.3!, MITF TRPM1 inh 67.4!
CCc1ccccc1NC(=O)CCS(=O)(=O)c1ccc(C)cc1	none
COc1ccc(F)cc1-c1cc(C(=O)NCc2ccccc2)[nH]n1	none (no result: LMP1 NFkB inh, MITF TRPM1 inh)
O=C(COC(=O)c1ccc(S(=O)(=O)NCc2ccco2)cc1)Nc1ccc(Cl)cn1	LMP1 NFkB inh 59
Cc1ccc2nc(-c3sc4nc(C)ccc4c3N)[nH]c2c1	TWEAK Fn14 block 71.2
COc1ccc(OC)c(C(=O)c2coc3ccc(OC(C)=O)cc23)c1	none
CC(=NNC(=S)N1CCCC1)c1ccccn1	LMP1 NFkB inh 57.2 (no result: MITF TRPM1 inh)
O=C(O)c1ccccc1-c1ccccc1C(=O)Nc1ccc2c(c1)C(O)c1ccccc1-2 (stereo unspecified)	none (no result: MITF TRPM1 inh)
COc1cccc(N/C(N)=N/c2nc(C)cc(=O)[nH]2)c1	none
CC(C)C(=O)Nc1ccc(-c2nc3cccnc3o2)cc1	TWEAK Fn14 block 60.4
CCOc1ccccc1NC(=O)COC(=O)C1COc2ccccc2O1 (stereo unspecified)	none (no result: MITF TRPM1 inh)
CCN1c2ccccc2NC2N=C(OC)C(c3ccccc3)C21 (stereo unspecified)	MITF TRPM1 inh 87
C#CCOCCOCCOCCNc1nc(N2CCN(C(=O)CCCCCCCCCCNC(=O)[C@@H](CCSC)n3cc(CCO)nn3)CC2)nc(N2CCN(C(=O)CCCCCCCCCCNC(=O)[C@H](CCCN=C(N)N)n3cc(C[C@@H](C)CC)nn3)CC2)n1	MITF TRPM1 inh 69
O=C(Nc1ccc(Oc2ccccc2)cc1)c1csc(COCCO)n1	none (no result: LMP1 NFkB inh, MITF TRPM1 inh)
CCn1c(C)nc2cc(C(=O)N/N=C/c3ccc(OC)cc3)ccc21	none
COc1ccc(-c2nn(-c3ccccc3)cc2/C=C(\C#N)C(N)=O)cc1[N+](=O)[O-]	none
CC(C(=O)N1CCCC1)N1CCN(S(=O)(=O)c2ccccc2)CC1 (stereo unspecified)	none
CCOc1c(Cl)cc(/C=N/NC(N)=S)cc1OC	TWEAK Fn14 block 52
CCc1c(-c2cccc(Cl)c2)ncn1Cc1cccc(-c2ccccc2)c1	none (no result: TWEAK Fn14 block, TROY NFkB inh, Shn3 inh set2, LMP1 NFkB inh, MITF TRPM1 inh)
O=[N+]([O-])c1ccc(/C=C/c2ccc3cccc(O)c3n2)cc1	none
COc1cccc2c1C(=N)c1c(O)c3c(c(O)c1C2=O)CC(O)(C(C)=O)CC3OC1CC(N)C(O)C(C)O1 (stereo unspecified)	Shn3 inh set2 92, LMP1 NFkB inh 53, MITF TRPM1 inh 92
COc1ccc(CCc2ccc3ccccc3n2)cc1	none
COc1ccc(N2CCN(c3nc(NCCc4ccc(OC)c(OC)c4)nc(OC)n3)CC2)cc1	TROY NFkB inh 57.0

Screening results: PubChem, several laboratories
